Whole data set: some 1,300 sequences, median “log fluorescence intensity” near 8.3, cut for the highest 2% near 12. This is one part of a sample in which the highest values are shown more often than they occur.

The experiment has as its target T1, ETS1 (Homo sapiens, UniProt P14921 1-441).
T1 sequence: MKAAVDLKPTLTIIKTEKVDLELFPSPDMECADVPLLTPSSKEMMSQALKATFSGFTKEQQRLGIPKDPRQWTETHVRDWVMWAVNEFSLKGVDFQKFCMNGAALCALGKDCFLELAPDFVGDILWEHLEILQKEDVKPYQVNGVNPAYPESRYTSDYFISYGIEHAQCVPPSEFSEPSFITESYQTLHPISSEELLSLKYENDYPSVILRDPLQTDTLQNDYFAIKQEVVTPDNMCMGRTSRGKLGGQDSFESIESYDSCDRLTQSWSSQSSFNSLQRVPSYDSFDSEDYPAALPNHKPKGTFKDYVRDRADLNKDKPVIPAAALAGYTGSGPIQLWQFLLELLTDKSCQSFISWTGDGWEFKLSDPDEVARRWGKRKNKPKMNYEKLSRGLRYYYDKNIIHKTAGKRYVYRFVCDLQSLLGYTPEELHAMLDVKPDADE
As to the kind of experiment: custom PBM; custom protein-binding microarray; buffer, salt, pH and temperature not stated; high values mean tight binding. Conditions: dsDNA, one strand shown.
Consider “GGAAAAAGGCCCAGCGTAACACCGGAAGTGGGCTTAGTCTTGATTCGCTTGACGCTGCTG”, for which the binding signal is 11.9 log fluorescence intensity. As for “TGGAAGTGTCGTAAACGTCGGATATCCGGTTCTTCTGTCTTGATTCGCTTGACGCTGCTG”, the figure is 11.9 log fluorescence intensity; as for “CGGAAGTGTCGTAAACGTCCGATATCCGGTTCTTCTGTCTTGATTCGCTTGACGCTGCTG”, 12.2 log fluorescence intensity.

With “GGAAAAAGGCCCAGGGTATCACCGGAAGTGGGCTTAGTCTTGATTCGCTTGACGCTGCTG”, the binding signal was 11.4 log fluorescence intensity. As for “TACTGACTTATAGATGCGAATGCACATGAATAGACCGTCTTGATTCGCTTGACGCTGCTG”, the binding signal was 8.45 log fluorescence intensity. For “GCTGCTGCGGTGCATACCCCACCGGAAGTGACCCCGGTCTTGATTCGCTTGACGCTGCTG”, the binding signal was 11 log fluorescence intensity. As for “GTCTATAGGATCCCATCCAACACACGTGTTAAAATGGTCTTGATTCGCTTGACGCTGCTG”, the binding signal was 8.42 log fluorescence intensity. Consider “CGGAAGTGTCGTAGACGTCGGATATCCGGTTCTTCTGTCTTGATTCGCTTGACGCTGCTG”, for which the binding signal was 11.7 log fluorescence intensity.

Take “TAAAGGGAAGACGGTTGTGGTAGTTCCGGGCATTAAGTCTTGATTCGCTTGACGCTGCTG”: the binding signal was 8.59 log fluorescence intensity. For “TAAAGGGAAGACGGTTGTGGTAGTTCCGGGTAGTAAGTCTTGATTCGCTTGACGCTGCTG”, the binding signal is 8.59 log fluorescence intensity. For the sequence “TCCGGCTACCAGCTCCACCCACTTCAGGCCTTATAGGTCTTGATTCGCTTGACGCTGCTG”, the binding signal is 8.46 log fluorescence intensity. The same measure for “GATTAATTTCTGCCCTTATTCGCACGTGCCGTAACAGTCTTGATTCGCTTGACGCTGCTG”: 8.34 log fluorescence intensity; for “GGAAAAAGGCCTAGGGTAACACCGGAAGTGGGCTTAGTCTTGATTCGCTTGACGCTGCTG”: 12.1 log fluorescence intensity; for “CAGCATAGGACTTCTTCCCTGAAGCAATTGATAACCGTCTTGATTCGCTTGACGCTGCTG”: 8.39 log fluorescence intensity. As for “GAAAGGGAAGACGGTTGTGGTAGTTCCGGGTATTAAGTCTTGATTCGCTTGACGCTGCTG”, the figure is 8.75 log fluorescence intensity; as for “GGAAAAACGCCCAGGGTAACACCGGAAGTGGGCTTAGTCTTGATTCGCTTGACGCTGCTG”, 12.1 log fluorescence intensity; as for “GGAAAAAGGCCCAGGGTAACACCGGAAGTGGGCTGAGTCTTGATTCGCTTGACGCTGCTG”, 11.9 log fluorescence intensity. As for “TAAAGGGAAGACGGTTGTGGTAGTTACGGGTATTAAGTCTTGATTCGCTTGACGCTGCTG”, the binding signal is 8.37 log fluorescence intensity. As for “CGGAAGTGTCGTAAACGTCGGATGTCCGGTTCTTCTGTCTTGATTCGCTTGACGCTGCTG”, the figure is 9.65 log fluorescence intensity. As for “GCTGCTGCGGTGCATACCCCACCAGATGTGACCCCGGTCTTGATTCGCTTGACGCTGCTG”, the figure is 8.36 log fluorescence intensity; as for “TGTCGGGTAAGGGTATGTAGATCACGTGAATGAAAAGTCTTGATTCGCTTGACGCTGCTG”, 8.34 log fluorescence intensity; as for “GATTAATCTCTGCCCTTATTCGCACGTGCCATAACAGTCTTGATTCGCTTGACGCTGCTG”, 8.31 log fluorescence intensity. As for “TAAAGGGAAGACGGTTGTGGTAGTTCCGGGTAATAAGTCTTGATTCGCTTGACGCTGCTG”, the figure is 8.57 log fluorescence intensity. With “GCTGCTGCTGTGCATACCCCACCGGATGTGACCCCGGTCTTGATTCGCTTGACGCTGCTG”, the binding signal is 9.42 log fluorescence intensity. As for “GTGTATAGGATCCCATCCAACACACGCGTTAAAATGGTCTTGATTCGCTTGACGCTGCTG”, the figure is 8.37 log fluorescence intensity; as for “GATTAATTTCTGCCCTTATTCGAACGTGCCATAACAGTCTTGATTCGCTTGACGCTGCTG”, 8.42 log fluorescence intensity; as for “TGTCGGGTAAGGGAATGTAGATCACTTGAATGAAAAGTCTTGATTCGCTTGACGCTGCTG”, 8.32 log fluorescence intensity. For the sequence “CGGAAGTGTCGTAAACGTCGGAGATCCGGTTCTTCTGTCTTGATTCGCTTGACGCTGCTG”, the binding signal is 8.83 log fluorescence intensity.

For “GCTGCTGCGCTGCATACCCCACCGGATGTGACCCCGGTCTTGATTCGCTTGACGCTGCTG”, the binding signal is 10.1 log fluorescence intensity. As to “GCTGCTGCGGTGCATACCCCACCGGATGTGACCGCGGTCTTGATTCGCTTGACGCTGCTG”, the binding signal is 10.5 log fluorescence intensity. As for “TCCGGCTACCAGCTCCACCCACTTCCGGCCTTGTAGGTCTTGATTCGCTTGACGCTGCTG”, the figure is 13.1 log fluorescence intensity; as for “CGGAAGTGTCGTAAGCGTCGGATATCCGGTTCTTCTGTCTTGATTCGCTTGACGCTGCTG”, 11.7 log fluorescence intensity; as for “GATTAATTCCTGCCCTTATTCGCACGTGCCATAACAGTCTTGATTCGCTTGACGCTGCTG”, 10.3 log fluorescence intensity. The same measure for “TAAAGGGAAGACGGTTGTGGTAGTTCCGGGTATTACGTCTTGATTCGCTTGACGCTGCTG”: 8.47 log fluorescence intensity; for “GGAAAAAGGCCCAGGGTAACAGCGGAAGTGGGCTTAGTCTTGATTCGCTTGACGCTGCTG”: 10.2 log fluorescence intensity; for “TAAAGGAAAGACGGTTGTGGTAGTTCCGGGTATTAAGTCTTGATTCGCTTGACGCTGCTG”: 8.77 log fluorescence intensity. The same measure for “TAAAGGGAAGACGGCTGTGGTAGTTCCGGGTATTAAGTCTTGATTCGCTTGACGCTGCTG”: 8.35 log fluorescence intensity. For “GGAAAAAGGGCCAGGGTAACACCGGAAGTGGGCTTAGTCTTGATTCGCTTGACGCTGCTG”, the binding signal was 12 log fluorescence intensity. As for “GGATAAAGGCCCAGGGTAACACCGGAAGTGGGCTTAGTCTTGATTCGCTTGACGCTGCTG”, the figure is 11.9 log fluorescence intensity; as for “GGAAAAAGGCCCGGGGTAACACCGGAAGTGGGCTTAGTCTTGATTCGCTTGACGCTGCTG”, 12.5 log fluorescence intensity. The same measure for “GGAAAAAGGCCCAGGGAAACACCGGAAGTGGGCTTAGTCTTGATTCGCTTGACGCTGCTG”: 12.3 log fluorescence intensity; for “CTGAAGTGTCGTAAACGTCGGATATCCGGTTCTTCTGTCTTGATTCGCTTGACGCTGCTG”: 11.8 log fluorescence intensity. The same measure for “GGAAAAAAGCCCAGGGTAACACCGGAAGTGGGCTTAGTCTTGATTCGCTTGACGCTGCTG”: 12.1 log fluorescence intensity; for “CGGAAGTGTCGTAAACGTCGGATATCCGGTTCTTCTGTCTTGATTCGCTTGACGCTGCTG”: 11.9 log fluorescence intensity; for “GGAAAAAGGCCCAGGGTAACACCGGAACTGGGCTTAGTCTTGATTCGCTTGACGCTGCTG”: 9.07 log fluorescence intensity. As for “GCTGCTGCGGTGCATAACCCACCGGATGTGACCCCGGTCTTGATTCGCTTGACGCTGCTG”, the binding signal is 10.4 log fluorescence intensity. As for “GCGGCTGCGGTGCATACCCCACCGGATGTGACCCCGGTCTTGATTCGCTTGACGCTGCTG”, the figure is 10 log fluorescence intensity.

As to “TAAAGGGAAGACGGTTCTGGTAGTTCCGGGTATTAAGTCTTGATTCGCTTGACGCTGCTG”, the binding signal is 8.63 log fluorescence intensity. As for “CGGAAGTGTCGTAAACGTCGGAAATCCGGTTCTTCTGTCTTGATTCGCTTGACGCTGCTG”, the figure is 9.71 log fluorescence intensity; as for “CACAATTTTTACAGTAGTGTAGCACGCGTAACTCCTGTCTTGATTCGCTTGACGCTGCTG”, 8.33 log fluorescence intensity; as for “GATTAATTTCTGCCCTTTTTCGCACGTGCCATAACAGTCTTGATTCGCTTGACGCTGCTG”, 8.42 log fluorescence intensity. As for “TACTGACTTATATATGCGAGTGCACATGAATAGACCGTCTTGATTCGCTTGACGCTGCTG”, the binding signal was 8.33 log fluorescence intensity.

The values are drawn from paper PMC6602471.
